Several values for one entry are separate records, joined by “and”; a condition that tells them apart may be missing. Equal entries are not always repeated. Out of some 5,500 compounds screened, about 2,000 (36%) were called active. Not shown: some 18% with an inconclusive outcome. No stated cut-off is given here; in the data, active means normalized growth mostly below about 0.91 (no sharp cut-off); inconclusive means no clear call, values can overlap the other calls; inactive means mostly above about 0.92. The list shows a part of the results.
Assay: chemical genetic growth profiling, strain panel (AID 1159580);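 further: tested at 20 µM; growth read once vehicle control cultures reached saturation at 30 °C; 1 = growth at the plate median or of vehicle wells; lower values mean less growth of the strain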
Settings: growth OD

Measured: normalized growth

O=C(O)C(O)C(O)C(O)C(O)C(=O)O (stereo unspecified)
inactive: S. cerevisiae deletion strains, locus YBR021W, strain FUR4, active compounds read low 0.99 | S. cerevisiae deletion strains, locus YBR229C, strain ROT2, active compounds read low 0.998 | S. cerevisiae deletion strains, locus YCL029C, strain bik1, active compounds read low 0.982 | S. cerevisiae deletion strains, locus YDL035C, strain GPR1, active compounds read low 1.04 | S. cerevisiae deletion strains, locus YDL074C, strain BRE1, active compounds read low 1.04 | S. cerevisiae deletion strains, locus YDL101C, strain DUN1, active compounds read low 0.988 | S. cerevisiae deletion strains, locus YDL185W, strain tfp1, active compounds read low 1 | S. cerevisiae deletion strains, locus YDL192W, strain arf1, active compounds read low 0.993 | S. cerevisiae deletion strains, locus YDR101C, strain arx1, active compounds read low 0.983 | S. cerevisiae deletion strains, locus YDR150W, strain NUM1, active compounds read low 1.02 | S. cerevisiae deletion strains, locus YDR162C, strain NBP2, active compounds read low 1.01 | S. cerevisiae deletion strains, locus YDR318W, strain mcm21, active compounds read low 1 | S. cerevisiae deletion strains, locus YDR388W, active compounds read low 0.993 | S. cerevisiae deletion strains, locus YDR502C, strain sam2, active compounds read low 0.991 | S. cerevisiae deletion strains, locus YEL061C, strain CIN8, active compounds read low 1.06 | S. cerevisiae deletion strains, locus YER110C, active compounds read low 0.982 | S. cerevisiae deletion strains, locus YER155C, strain BEM2, active compounds read low 0.994 | S. cerevisiae deletion strains, locus YER167W, strain BCK2, active compounds read low 1 | S. cerevisiae deletion strains, locus YGL078C, strain dbp3, active compounds read low 0.994 | S. cerevisiae deletion strains, locus YGL086W, strain mad1, active compounds read low 0.966 | S. cerevisiae deletion strains, locus YGL248W, strain PDE1, active compounds read low 0.997 | S. cerevisiae deletion strains, locus YGR078C, strain PAC10, active compounds read low 0.997 | S. cerevisiae deletion strains, locus YGR135W, strain pre9, active compounds read low 0.991 | S. cerevisiae deletion strains, locus YGR229C, strain SMI1, active compounds read low 1.03 | S. cerevisiae deletion strains, locus YGR252W, strain gcn5, active compounds read low 1.04 | S. cerevisiae deletion strains, locus YHR030C, strain SLT2, active compounds read low 1 and 0.993 | S. cerevisiae deletion strains, locus YHR079C, strain IRE1 (second series), active compounds read low 0.99 | S. cerevisiae deletion strains, locus YHR079C, strain IRE1, active compounds read low 1 | S. cerevisiae deletion strains, locus YHR094C, strain hxt1, active compounds read low 0.989 | S. cerevisiae deletion strains, locus YHR129C, strain ARP1, active compounds read low 1.01 | S. cerevisiae deletion strains, locus YHR200W, strain rpn10, active compounds read low 0.983 | S. cerevisiae deletion strains, locus YIL066C, strain RNR3, active compounds read low 0.985 | S. cerevisiae deletion strains, locus YIL073C, strain SPO22, active compounds read low 1.01 | S. cerevisiae deletion strains, locus YIL125W, strain kgd1, active compounds read low 0.984 | S. cerevisiae deletion strains, locus YIR030C, strain dcg1, active compounds read low 0.986 | S. cerevisiae deletion strains, locus YJL095W, strain BCK1, active compounds read low 1.02 and 0.995 | S. cerevisiae deletion strains, locus YJL134W, strain LCB3, active compounds read low 1 | S. cerevisiae deletion strains, locus YJL168C, strain set2, active compounds read low 0.988 | S. cerevisiae deletion strains, locus YJL187C, strain SWE1 (second series), active compounds read low 0.996 | S. cerevisiae deletion strains, locus YJR043C, strain POL32, active compounds read low 1.01 | S. cerevisiae deletion strains, locus YJR066W, strain TOR1, active compounds read low 0.942 | S. cerevisiae deletion strains, locus YKL009W, strain mrt4, active compounds read low 0.966 | S. cerevisiae deletion strains, locus YKL068W, active compounds read low 0.998 | S. cerevisiae deletion strains, locus YKL085W, strain MDH1 (second series), active compounds read low 0.983 | S. cerevisiae deletion strains, locus YKL085W, strain MDH1, active compounds read low 0.983 | S. cerevisiae deletion strains, locus YKL190W, strain CNB1, active compounds read low 1.03 | S. cerevisiae deletion strains, locus YKR001C, strain vps1, active compounds read low 0.985 | S. cerevisiae deletion strains, locus YLR039C, strain RIC1, active compounds read low 1.07 | S. cerevisiae deletion strains, locus YLR058C, strain SHM2, active compounds read low 1 | S. cerevisiae deletion strains, locus YLR102C, strain apc9, active compounds read low 0.99 | S. cerevisiae deletion strains, locus YLR113W, strain HOG1, active compounds read low 0.995 | S. cerevisiae deletion strains, locus YLR262C, strain YPT6, active compounds read low 1.14 | S. cerevisiae deletion strains, locus YLR268W, strain sec22, active compounds read low 0.972 | S. cerevisiae deletion strains, locus YLR330W, strain CHS5, active compounds read low 0.992 | S. cerevisiae deletion strains, locus YLR342W, strain FKS1 (second series), active compounds read low 1 | S. cerevisiae deletion strains, locus YLR371W, strain rom2, active compounds read low 0.977 | S. cerevisiae deletion strains, locus YLR418C, strain cdc73, active compounds read low 0.993 | S. cerevisiae deletion strains, locus YML016C, strain PPZ1, active compounds read low 0.982 | S. cerevisiae deletion strains, locus YML032C, strain rad52, active compounds read low 1.02 | S. cerevisiae deletion strains, locus YML124C, strain tub3, active compounds read low 0.985 | S. cerevisiae deletion strains, locus YMR078C, strain ctf18, active compounds read low 0.983 | S. cerevisiae deletion strains, locus YMR223W, strain ubp8, active compounds read low 1.01 | S. cerevisiae deletion strains, locus YMR263W, strain SAP30, active compounds read low 1 | S. cerevisiae deletion strains, locus YMR307W, strain GAS1, active compounds read low 1.1 | S. cerevisiae deletion strains, locus YNL067W, strain RPL9B, active compounds read low 1 | S. cerevisiae deletion strains, locus YNL183C, strain NPR1, active compounds read low 0.909 | S. cerevisiae deletion strains, locus YNL233W, strain BNI4, active compounds read low 1 | S. cerevisiae deletion strains, locus YNL250W, strain rad50, active compounds read low 0.972 | S. cerevisiae deletion strains, locus YNL271C, strain bni1, active compounds read low 0.984 | S. cerevisiae deletion strains, locus YNL298W, strain CLA4, active compounds read low 0.992 | S. cerevisiae deletion strains, locus YNL307C, strain MCK1, active compounds read low 0.979 | S. cerevisiae deletion strains, locus YNL322C, strain KRE1, active compounds read low 1 | S. cerevisiae deletion strains, locus YNR052C, strain pop2, active compounds read low 1 | S. cerevisiae deletion strains, locus YOL006C, strain TOP1, active compounds read low 0.989 | S. cerevisiae deletion strains, locus YOL012C, strain htz1 0.785 | S. cerevisiae deletion strains, locus YOL147C, strain pex11, active compounds read low 0.991 | S. cerevisiae deletion strains, locus YOR061W, strain CKA2, active compounds read low 0.997 | S. cerevisiae deletion strains, locus YOR069W, strain VPS5, active compounds read low 1 | S. cerevisiae deletion strains, locus YOR136W, strain idh2, active compounds read low 0.983 | S. cerevisiae deletion strains, locus YOR144C, strain elg1, active compounds read low 0.982 | S. cerevisiae deletion strains, locus YOR184W, strain ser1, active compounds read low 0.993 | S. cerevisiae deletion strains, locus YOR231W, strain MKK1, active compounds read low 1.01 | S. cerevisiae deletion strains, locus YOR316C, strain cot1, active compounds read low 0.983 | S. cerevisiae deletion strains, locus YPL241C, strain CIN2, active compounds read low 1.05 | S. cerevisiae deletion strains, locus YPL256C, strain CLN2, active compounds read low 0.978 | S. cerevisiae deletion strains, locus YPR119W, strain clb2, active compounds read low 0.986 | S. cerevisiae deletion strains, locus YPR141C, strain kar3, active compounds read low 0.986 | S. cerevisiae deletion strains, locus YPR163C, strain tif3, active compounds read low 0.982 | S. cerevisiae deletion strains, locus YPR167C, strain met16, active compounds read low 0.988 | S. cerevisiae deletion strains, strain wtn01, active compounds read low 0.971 | S. cerevisiae strains, strain wild type, active compounds read low 1.03
